The text below walks through data of PubChem BioAssay (NCATS).

Values joined by “and” are separate entries in the source; they are usually repeats but may differ in a detail not shown here. Equal entries are not always repeated. Records with an inconclusive call do not appear. Values without a mark were called inactive. Active and inactive are the calls of the source. Calls follow the shape of the dose curve; as a rule, active = well fitted curve in the direction sought with a large enough effect; inconclusive = small, poorly fitted or top-dose-only effect, or another doubt; inactive = no such curve, though single readings can be large; an effect the other way counts as inactive or inconclusive.

Sequence of Glutathione peroxidase 1 (Homo sapiens) (P07203 whole entry, looked up): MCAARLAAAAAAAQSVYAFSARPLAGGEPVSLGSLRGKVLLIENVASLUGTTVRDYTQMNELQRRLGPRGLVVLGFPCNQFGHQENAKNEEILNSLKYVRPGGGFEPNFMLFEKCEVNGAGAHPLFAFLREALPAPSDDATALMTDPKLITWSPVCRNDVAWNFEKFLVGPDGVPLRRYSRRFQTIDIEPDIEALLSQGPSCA
Sequence of Phospholipid hydroperoxide glutathione peroxidase GPX4 (Homo sapiens) (P36969 whole entry, looked up): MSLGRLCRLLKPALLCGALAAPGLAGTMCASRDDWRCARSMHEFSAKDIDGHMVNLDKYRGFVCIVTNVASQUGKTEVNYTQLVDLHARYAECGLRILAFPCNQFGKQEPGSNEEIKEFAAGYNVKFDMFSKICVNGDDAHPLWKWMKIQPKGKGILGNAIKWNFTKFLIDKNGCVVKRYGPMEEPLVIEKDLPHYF

For the first experiment, the target named is Rap guanine nucleotide exchange factor 3 (Homo sapiens) (UniProt O95398). Nature of the experiment: Confirmatory qHTS for antagonist of cAMP-regulated guanine nucleotide exchange factor 3 (EPAC1) (AID 1645880).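 Also: plate controls were DMSO only for no effect and full effect of the ATA control for full effect; nearly all actives have a fitted effect of over 55% in size.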 The conditions noted are these: EPAC1 Rap1B-BODIPY-GDP exchange, fluorescence; series mostly up to 115 µM; activity, negative = inhibition: at the top concentration. A digest of the protocol: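 Nucleotide exchange uses 100 nM EPAC1, 250 nM RAP1B-BODIPY-GDP and 50 uM GDP, with compounds in a concentration-titration series. After 5 min at room temperature, fluorescence (480 nm ex/540 nm em) is read every 5 min for 30 min. Data are normalized to control ATA and DMSO.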
Sequence of Rap guanine nucleotide exchange factor 3 (Homo sapiens) (O95398 whole entry, looked up): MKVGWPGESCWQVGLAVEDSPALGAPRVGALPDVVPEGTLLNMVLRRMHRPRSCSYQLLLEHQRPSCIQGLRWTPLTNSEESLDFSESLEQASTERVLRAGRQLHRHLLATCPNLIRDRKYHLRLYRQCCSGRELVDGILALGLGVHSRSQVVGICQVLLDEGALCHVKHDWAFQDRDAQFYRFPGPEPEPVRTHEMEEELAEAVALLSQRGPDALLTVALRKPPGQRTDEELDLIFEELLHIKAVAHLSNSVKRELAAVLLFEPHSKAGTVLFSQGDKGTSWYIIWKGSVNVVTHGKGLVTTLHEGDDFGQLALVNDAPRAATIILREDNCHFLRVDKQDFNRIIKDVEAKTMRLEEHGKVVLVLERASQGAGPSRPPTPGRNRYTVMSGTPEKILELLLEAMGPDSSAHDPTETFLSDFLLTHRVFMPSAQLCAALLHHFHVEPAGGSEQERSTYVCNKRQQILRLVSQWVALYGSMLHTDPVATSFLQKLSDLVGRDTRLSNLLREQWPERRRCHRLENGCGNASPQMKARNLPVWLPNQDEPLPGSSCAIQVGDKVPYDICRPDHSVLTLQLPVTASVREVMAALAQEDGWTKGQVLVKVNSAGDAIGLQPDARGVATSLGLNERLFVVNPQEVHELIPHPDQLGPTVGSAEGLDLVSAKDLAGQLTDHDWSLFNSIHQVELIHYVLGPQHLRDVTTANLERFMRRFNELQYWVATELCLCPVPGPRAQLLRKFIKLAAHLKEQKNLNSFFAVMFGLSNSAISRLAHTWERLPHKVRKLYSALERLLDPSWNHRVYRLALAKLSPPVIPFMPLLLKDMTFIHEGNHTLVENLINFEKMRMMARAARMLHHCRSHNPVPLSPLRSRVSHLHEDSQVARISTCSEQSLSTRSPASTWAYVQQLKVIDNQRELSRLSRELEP
Consider `Cl/C(=C\n1cncn1)c1ccc(Cl)cc1Cl`, for which the “activity, negative = inhibition” value was -12.2%.
Regarding `CCOC(=O)C(C#N)=C(c1ccccc1)c1ccccc1`, the “activity, negative = inhibition” value is -13.1%.
Regarding `COc1ccc(C(Cl)=C(c2ccc(OC)cc2)c2ccc(OC)cc2)cc1`, the Potency entry is “inactive”.

The target is the same in the next experiment. Nature of the experiment: Confirmatory qHTS for agonist of cAMP-regulated guanine nucleotide exchange factor 3 (EPAC1) (AID 1645881).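 Also: EPAC1 catalysed release of BODIPY-GDP from Rap1B seen as fluorescence loss; nearly all actives have a fitted effect of over 75% in size.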 The conditions noted are these: EPAC1 Rap1B BODIPY-GDP exchange fluorescence, 100% = cAMP control response; series mostly up to 154 µM; activation: at the top concentration.
On to `Cl/C(=C\n1cncn1)c1ccc(Cl)cc1Cl`, for which the “activation” value was 5.27%.
For `CCOC(=O)C(C#N)=C(c1ccccc1)c1ccccc1`, the “activation” value was -8.2%.
On to `COc1ccc(C(Cl)=C(c2ccc(OC)cc2)c2ccc(OC)cc2)cc1`, for which the call was inactive.
With `COc1ccc(C(=O)c2ccccc2O)c(O)c1`, the “activation” value is -7.19%.

The next experiment deals with Rap guanine nucleotide exchange factor 4 (Homo sapiens) (UniProt Q8WZA2). The experiment is described as follows: Confirmatory qHTS for agonist of cAMP-regulated guanine nucleotide exchange factor 4 (EPAC2) (AID 1645884).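 Also: nucleotide exchange releases bodipy-GDP from Rap1 and this lowers its fluorescence; % is scaled to controls: 0 for no effect and ±100 for the full control effect; nearly all actives have a fitted effect of over 65% in size.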 The conditions noted are these: EPAC2 GEF activity, Rap1B-BODIPY-GDP fluorescence, percent relative to cAMP agonist control; series mostly up to 154 µM; activation: at the top concentration.
Sequence of Rap guanine nucleotide exchange factor 4 (Homo sapiens) (Q8WZA2 whole entry, looked up): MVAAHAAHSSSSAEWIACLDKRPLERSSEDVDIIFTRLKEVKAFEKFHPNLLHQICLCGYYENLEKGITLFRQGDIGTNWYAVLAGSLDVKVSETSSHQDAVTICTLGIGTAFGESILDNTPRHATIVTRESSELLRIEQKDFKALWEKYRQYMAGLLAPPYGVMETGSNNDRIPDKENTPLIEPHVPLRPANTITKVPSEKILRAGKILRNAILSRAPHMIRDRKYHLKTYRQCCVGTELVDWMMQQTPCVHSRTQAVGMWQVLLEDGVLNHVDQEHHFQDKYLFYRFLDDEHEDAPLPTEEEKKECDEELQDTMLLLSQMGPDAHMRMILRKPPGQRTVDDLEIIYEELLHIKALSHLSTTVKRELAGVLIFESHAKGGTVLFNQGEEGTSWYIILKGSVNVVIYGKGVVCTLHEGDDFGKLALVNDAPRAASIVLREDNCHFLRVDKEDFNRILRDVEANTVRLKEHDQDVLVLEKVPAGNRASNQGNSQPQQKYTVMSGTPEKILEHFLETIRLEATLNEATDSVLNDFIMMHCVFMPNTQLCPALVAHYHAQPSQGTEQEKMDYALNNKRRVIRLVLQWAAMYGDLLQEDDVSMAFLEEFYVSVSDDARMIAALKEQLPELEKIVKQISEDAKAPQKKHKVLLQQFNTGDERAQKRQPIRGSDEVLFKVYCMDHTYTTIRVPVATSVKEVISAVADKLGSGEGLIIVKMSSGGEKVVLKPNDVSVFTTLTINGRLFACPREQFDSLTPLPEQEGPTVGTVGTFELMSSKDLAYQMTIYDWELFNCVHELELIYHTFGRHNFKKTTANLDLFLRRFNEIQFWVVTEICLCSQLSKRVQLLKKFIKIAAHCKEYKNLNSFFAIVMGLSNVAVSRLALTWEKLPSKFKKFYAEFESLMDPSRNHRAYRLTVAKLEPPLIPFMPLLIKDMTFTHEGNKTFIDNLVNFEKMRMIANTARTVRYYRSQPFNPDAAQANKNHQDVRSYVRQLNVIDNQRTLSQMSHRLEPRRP
For `Cl/C(=C\n1cncn1)c1ccc(Cl)cc1Cl`, the “activation” value is 8.05%.
Regarding `CCOC(=O)C(C#N)=C(c1ccccc1)c1ccccc1`, the “activation” value is -7.48%.
Take `COc1ccc(C(Cl)=C(c2ccc(OC)cc2)c2ccc(OC)cc2)cc1`: the outcome was inactive.
As for `COc1ccc(C(=O)c2ccccc2O)c(O)c1`, the “activation” value is 10%.

The target is the same in another experiment. The experiment is described as follows: Confirmatory qHTS for antagonist of cAMP-regulated guanine nucleotide exchange factor 4 (EPAC2) (AID 1645885). Also: nearly all actives have a fitted effect of over 25% in size. Also: potency is read from the fitted curve at half-maximal effect. As to activity change, negative = inhibition: % is scaled to controls: 0 for no effect and ±100 for the full control effect. The note with it: EPAC2 Rap1B-BODIPY-GDP exchange fluorescence, biochemical; series mostly up to 114 µM; activity change, negative = inhibition: at the top concentration.
Turning to `Cl/C(=C\n1cncn1)c1ccc(Cl)cc1Cl`, the “activity change, negative = inhibition” value is -17.7%.
As to `CCOC(=O)C(C#N)=C(c1ccccc1)c1ccccc1`, the Potency is 49.4 µM (active).
As for `COc1ccc(C(Cl)=C(c2ccc(OC)cc2)c2ccc(OC)cc2)cc1`, the Potency was 7.84 µM (active) and 2.31 µM (active).
In the case of `COc1ccc(C(=O)c2ccccc2O)c(O)c1`, the Potency was 44.1 µM (active).

Test system in the next experiment: not listed separately
Nature of the experiment: NCATS anti-infectives library activity on HEK293 viability as a counter-qHTS vs the C. elegans viability qHTS (AID 1745854).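 Also: HEK293 cells exposed to compounds for 24 hr before the viability read; % is scaled to controls: 0 for no effect and ±100 for the full control effect.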 The note with it: HEK293 viability counter-screen; series mostly up to 41.8 µM; activity change, negative = cytotoxicity: at the top concentration. A digest of the protocol: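 HEK293 cells (1,500/well) exposed 24 hr at 37C to 1:5 titrations, up to 41.7 uM final; counter-screen to a C. elegans viability qHTS. Viability by CellTiter-Glo luminescence after 10 min at room temperature; digitonin as control.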
As for `O=C1C(=O)c2ccccc2C(O)=C1C1CCC(c2ccc(Cl)cc2)CC1` (stereo not drawn), the “activity change, negative = cytotoxicity” value is -4.74%.
On the same count and under the same terms, with `CCCN(CCC)S(=O)(=O)c1ccc(C(=O)O)cc1` the figure was 6.99%; with `CCN(CC)CCNc1ccc(CO)c2sc3ccccc3c(=O)c12`, -4.13%; with `COc1cc(C(=O)NCc2ccc(OCCN(C)C)cc2)cc(OC)c1OC`, -14.5%.
Still for that read-out and setting: with `O=C(O)CCc1nc2ccccc2[nH]1` the figure was -3.62%.

The target of another experiment is Glutathione peroxidase 1 (Homo sapiens) (UniProt P07203). Nature of the experiment: Primary qHTS Assay for Inhibitors of Recombinant Selenoprotein Glutathione Peroxidase 1 (GPX1) (AID 1845191). Also: nearly all actives have a fitted effect of over 65% in size. As to activity, negative = inhibition: % is scaled to controls: 0 for no effect and ±100 for the full control effect. The conditions noted are these: recombinant GPX1, GR-coupled NADPH fluorescence, 15 min; series mostly up to 48.8 µM; activity, negative = inhibition: at the top concentration. In a few lines:
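10 nM GPX1 + cpd, 30 min RT; start w/ 1 mM GSH, 0.5 mM cumene hydroperoxide, 0.5 mM NADPH, 100 nM GR, 0.01% BSA; buffer 50 mM Tris-HCl pH 7.5, 2 mM EDTA, 150 mM NaCl; Fl 340/450, 0 & 15 min.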
With `O=C1C(=O)c2ccccc2C(O)=C1C1CCC(c2ccc(Cl)cc2)CC1` (stereo not drawn), the “activity, negative = inhibition” value was -29.9%.
Consider `CCCN(CCC)S(=O)(=O)c1ccc(C(=O)O)cc1`, for which the outcome was inactive.
`COc1ccc(C(=O)c2ccccc2O)c(O)c1`: the “activity, negative = inhibition” value was -20.7%.

Another experiment concerns the target Phospholipid hydroperoxide glutathione peroxidase GPX4 (Homo sapiens) (UniProt P36969). The experiment is described as follows: Primary qHTS Assay for Inhibitors of Recombinant Selenoprotein Glutathione Peroxidase 4 (GPX4) (AID 1845192). Also: nearly all actives have a fitted effect of over 65% in size. As to activity change, negative = inhibition: % is scaled to controls: 0 for no effect and ±100 for the full control effect. The conditions noted are these: recombinant GPX4, GR-coupled NADPH fluorescence, 15 min; series mostly up to 50 µM; activity change, negative = inhibition: at the top concentration. In a few lines: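 NADPH consumption, followed by fluorescence at 340/450 nm between 0 and 15 min, reports GPX4 activity via coupled glutathione reductase (100 nM). Enzyme 200 nM was pre-exposed to compound 30 min; 0.5 mM cumene hydroperoxide and 1 mM GSH served as substrates.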
Consider `O=C1C(=O)c2ccccc2C(O)=C1C1CCC(c2ccc(Cl)cc2)CC1` (stereo not drawn), for which the “activity change, negative = inhibition” value is -22.5%.
With `CCCN(CCC)S(=O)(=O)c1ccc(C(=O)O)cc1`, the result was inactive.
Same read-out and setting: the result for `COc1cc(C(=O)NCc2ccc(OCCN(C)C)cc2)cc(OC)c1OC` reads “inactive”; that for `COc1ccc(C(Cl)=C(c2ccc(OC)cc2)c2ccc(OC)cc2)cc1`, “inactive”.
`COc1ccc(C(=O)c2ccccc2O)c(O)c1`: the “activity change, negative = inhibition” value is -17.9%.
